PAFAH1B2 FP inh – PAFAH1B2 enzyme inhibitors, primary screen, biochemical, fluorescence polarization, human | Platelet-activating factor acetylhydrolase IB subunit alpha2 (Homo sapiens), P68402 | recombinant PAFAH1B2, FP-rhodamine activity probe | 340,000 compounds, 1.2% hits | AID 492953, 2010 | inhibition, % at 3.39 µM;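 active means inhibition above the mean of all tested compounds plus 3 SD, cut at about 24% in these data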;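 further: 0% = enzyme with DMSO and 100% = wells lacking PAFAH1B2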
PAFAH1B3 inh – PAFAH1B3 enzyme inhibitors, primary screen, biochemical, fluorescence polarization, human; Platelet-activating factor acetylhydrolase IB subunit alpha1 (Homo sapiens), Q15102; AID 492972, 2010; 340,000 compounds, 0.28% hits; inhibition, % at 3.39 µM; recombinant PAFAH1B3, FP-rhodamine probe;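 active means inhibition above the screen-wide average of all tested compounds plus 3 SD, cut at about 25% in these data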;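 further: 0% = enzyme with DMSO only and 100% = wells lacking PAFAH1B3 protein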
Target sequence (Q15102 whole entry, looked up): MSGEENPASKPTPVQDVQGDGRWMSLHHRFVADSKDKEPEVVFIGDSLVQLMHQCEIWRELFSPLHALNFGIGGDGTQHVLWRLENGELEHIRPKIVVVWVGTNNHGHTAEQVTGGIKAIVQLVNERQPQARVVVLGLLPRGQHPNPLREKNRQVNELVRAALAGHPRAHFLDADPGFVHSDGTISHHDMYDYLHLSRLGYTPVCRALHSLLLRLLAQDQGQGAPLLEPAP
PAFAH2 inh – PAFAH2 enzyme inhibitors, primary screen, biochemical, fluorescence polarization, human. Platelet-activating factor acetylhydrolase 2, cytoplasmic (Homo sapiens), Q99487. recombinant PAFAH2, FP-rhodamine activity probe. inhibition, % at 3.39 µM. 340,000 compounds, 0.99% hits. AID 492956, 2010;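 active means inhibition above the mean over all tested compounds plus 3 SD, cut at about 30% in these data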;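 further: inhibitors block probe labeling of enzyme so polarization drops; 0% = enzyme with DMSO and 100% = wells lacking PAFAH2 protein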
pPAFAH FP inh – pPAFAH enzyme inhibitors, primary screen, biochemical, fluorescence polarization, human | 330,000 compounds, 1.5% hits | recombinant pPAFAH, FP-rhodamine probe fluorescence polarization | AID 463082, 2010 | inhibition, % at 3.39 µM;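 active means inhibition above the mean inhibition across the screen plus 3 SD, cut at about 25% in these data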;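 further: inhibitors block binding of the rhodamine activity-based probe so polarization drops; 0% = enzyme with DMSO and 100% = wells lacking pPAFAH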
PP1 counter – PP1-alpha phosphatase inhibitors, primary screen, counter-screen for PP5 inhibitor project, biochemical, fluorescence, OMFP substrate, single point; 320,000 compounds, 0.9% hits; AID 2235, 2010; purified PP1alpha; inhibition, % at 6.7 µM; Serine/threonine-protein phosphatase PP1-alpha catalytic subunit (Homo sapiens), P62136;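 active means inhibition above the mean inhibition of all tested compounds plus 3 SD, computed separately for each screening campaign, cut at about 15% in these data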
Target sequence (P62136 whole entry, looked up): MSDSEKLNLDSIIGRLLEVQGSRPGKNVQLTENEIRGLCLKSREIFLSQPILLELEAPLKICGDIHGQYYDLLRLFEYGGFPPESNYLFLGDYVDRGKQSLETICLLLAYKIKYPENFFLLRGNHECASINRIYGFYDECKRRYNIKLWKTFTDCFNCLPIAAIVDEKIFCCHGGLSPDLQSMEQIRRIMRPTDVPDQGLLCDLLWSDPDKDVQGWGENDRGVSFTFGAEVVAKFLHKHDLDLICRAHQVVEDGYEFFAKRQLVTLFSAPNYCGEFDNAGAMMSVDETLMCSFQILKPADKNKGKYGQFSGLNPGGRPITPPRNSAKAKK
PP5 inh – PP5 phosphatase inhibitors, primary screen, biochemical, fluorescence | Serine/threonine-protein phosphatase 5 (Homo sapiens), P53041 | purified PP5c, OMFP substrate fluorescence | inhibition, % at 6.7 µM | 320,000 compounds, 0.18% hits | AID 1987, 2009;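 active means inhibition above the campaign's mean inhibition across all tested compounds plus 3 SD, cut at about 9.5% in these data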;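 further: 0% = DMSO only and 100% = 100 µM cantharidin control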
PP5 inh confirm – PP5 phosphatase inhibitors, confirmation, biochemical, fluorescence, human. shares compounds with PP5 inh. Purified PP5, fluorogenic phosphatase substrate. inhibition, % at 6.7 µM. 460 compounds, 22% hits. AID 2331, 2010; in the data active means inhibition above about 9.5%
PP1 counter 3x – PP1 phosphatase inhibitors, counter-screen for PP5 inhibitor project, biochemical, fluorescence, triplicate; shares compounds with PP5 inh; PP1 enzyme, fluorescent phosphatase substrate; inhibition, % at 6.7 µM; 460 compounds, 4% hits; AID 2355, 2010; in the data active means inhibition above about 16%
PP1 inh confirm – PP1 phosphatase inhibitors, confirmation, biochemical, fluorescence, OMFP substrate, triplicate; AID 2358, 2010; 1,900 compounds, 52% hits; purified PP1alpha; inhibition, % at 6.7 µM; shares compounds with PP1 counter;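 active means mean PP1 inhibition above a set limit taken from the earlier primary screen, cut at about 15% in these data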
PP5 counter – PP5 phosphatase inhibition by PP1 hits, confirmation, counter-screen for PP1 inhibitor project, biochemical, fluorescence, triplicate; shares compounds with PP1 counter; purified PP5c, OMFP fluorescence; inhibition, % at 6.7 µM; 1,900 compounds, 4% hits;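 active means mean PP5 inhibition over triplicate wells above about 9.5% taken from the earlier PP1 screen, limit read from the data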
PAFAH1B3 conf FP – PAFAH1B3 enzyme inhibitors, confirmation, biochemical, fluorescence polarization, human; 390 compounds, 30% hits; recombinant PAFAH1B3, FP-Rh activity-based probe; AID 493032, 2011; inhibition, % at 3.39 µM; shares compounds with PAFAH1B3 inh;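 active means average inhibition over triplicate runs above the hit cutoff set in the earlier primary screen, cut at about 25% in these data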;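 further: 0% = enzyme with DMSO and 100% = wells lacking PAFAH1B3 protein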
* hit, by the source's call; . = no result given. In the library only some 3.4% were active in any assay of this set; here they are far more common.

SMILES | PAFAH1B2 FP inh | PAFAH1B3 inh | PAFAH2 inh | pPAFAH FP inh | PP1 counter | PP5 inh | PP1 inh confirm | PP5 counter | others
O=C(O)c1ccc(Cl)c(NC(=S)NC(=O)c2ccccc2[N+](=O)[O-])c1 | 2 | 1 | 1 | 0 | 18* | -3 | -3 | -3
CCOc1ccc(S(=O)(=O)NCc2ccc(OC)cc2)c2cccnc12 | 1 | -3 | -7 | 0 | 68* | -1 | -1 | 2
CCOC(=O)c1ncccc1NC(=O)CC(=O)Nc1cccnc1C(=O)OCC | . | . | . | 1 | 27* | 0 | 5 | 1
Oc1cccc2ccc(/C=C/c3cccs3)nc12 | 5 | 8 | 3 | 8 | 24* | 2 | 19* | -1
CCCN(CC1CC1)c1nc(N)c2c(N)nc(OC)cc2c1C#N | 12 | 11 | 12 | 11 | 4 | 12* | . | . | PP5 inh confirm=39*;PP1 counter 3x=5
Cc1cccc(NC(=O)CNC(=O)c2sc3ccccc3c2Cl)n1 | 1 | -4 | -5 | 4 | 22* | -2 | 3 | -4
O=C(CSC(=S)N1CCOCC1)Nc1nc(-c2ccccc2)c(-c2ccccc2)o1 | 0 | 7 | 2 | -1 | 18* | 1 | 11 | -3
CCOC(=O)c1sc(-c2ccc(Cl)cc2Cl)nc1O | 8 | 5 | 2 | 13 | 21* | -2 | 21* | -4
CC(C)(O)P(C)(=O)c1ccccc1 (stereo not drawn) | 0 | -4 | -4 | 3 | 0 | 1 | . | .
NC(=O)c1ccc(NC(=O)COC(=O)CCSc2ccccc2)cc1 | 4 | 1 | -6 | 10 | 0 | -3 | . | .
CCOc1ccccc1N1CCN(C(=O)c2ccccc2OCc2c(C)noc2C)CC1 | 4 | 12 | 1 | 3 | 1 | 2 | . | .
CCCCCOC(=O)C1=C(C)NC(=O)NC1c1ccc2c(c1)OCO2 (stereo not drawn) | 9 | 2 | 8 | 5 | 6 | 3 | . | .
O=C1/C(=C/Nc2ccc3c(c2)OCO3)CCc2ccccc21 | 7 | 8 | 16 | 17 | 0 | 2 | . | .
CCOC(=O)C1(C(F)(F)F)N=C(c2ccccc2F)OC(N(C)C)=N1 (stereo not drawn) | 6 | 3 | 0 | -3 | 2 | 0 | . | .
CCN1/C(=C/C=C/C=C/C=C/c2sc3ccccc3[n+]2CC)Sc2ccccc21 | -15 | -29 | -25 | 2 | 20* | -2 | 39* | 0
O=C1CC(=O)C(n2cncn2)C(c2cccc(Cl)c2)C1 (stereo not drawn) | -1 | -4 | -5 | 2 | 22* | 2 | -6 | -6
Cc1ccc(N2CCN(S(=O)(=O)N3CCCCC3)CC2)cc1C | 1 | 2 | 3 | 5 | 1 | 4 | . | .
O=C(O)C1C2CCC(O2)C1C(=O)NCc1ccccc1Br (stereo not drawn) | 2 | 3 | 4 | -1 | 17* | 34* | 10 | 17*
O=C(CSc1nccn1-c1ccccc1)N1CCc2ccccc21 | -2 | 4 | -2 | 3 | -2 | 2 | . | .
CC1CCN(C(=O)COC(=O)C(C)N2C(=O)c3ccccc3C2=O)CC1 (stereo not drawn) | 4 | 0 | 4 | 0 | -5 | 2 | . | .
COc1ccc(-c2cc(C(=O)NNC(=S)NC(=O)c3c(-c4ccccc4)noc3C)[nH]n2)cc1 | 3 | 9 | 13 | 13 | 18* | 2 | 17* | -1
N#Cc1c(-c2ccco2)cc(-c2cccnc2)nc1N | 3 | 9 | 7 | 17 | 28* | 2 | 6 | 1
CCN(CC)c1ccc(C(=O)OCC(=O)N(C(C)C)C(C)C)cc1 | 5 | 6 | 27 | 6 | 1 | 2 | . | .
CC(=O)Nc1ccc(S(=O)(=O)NCC2CCC(C(=O)N3CC(C)CC(C)C3)CC2)cc1 (stereo not drawn) | 0 | 4 | 4 | 1 | 0 | 0 | . | .
COCCn1c(=NC(=O)c2cccs2)sc2cc(NC(C)=O)ccc21 | 7 | 3 | -9 | 1 | 19* | -2 | -1 | -3
SMILES | PAFAH1B2 FP inh | PAFAH1B3 inh | PAFAH2 inh | pPAFAH FP inh | PP1 counter | PP5 inh | PP1 inh confirm | PP5 counter | others
O=C(Cn1cc[n+](CC(=O)c2ccc(Cl)cc2Cl)c1)c1ccc(Cl)cc1Cl | . | . | . | 33* | 18* | -2 | -11 | -2
N#CC1=C(N)SC(N)=C(C#N)C1c1ccc(C(F)(F)F)cc1 | . | . | . | 10 | 39* | 6 | 4 | -5
COc1ccc(C(=O)NCc2ccc(-c3nc4ccccc4s3)cc2)cc1 | 1 | -13 | -2 | 5 | 20* | 0 | 25* | -2
Cc1ccc(C(=O)NC2(O)C(=O)c3ccccc3C2=O)cc1C | 8 | 37* | 24 | 2 | 2 | 15* | . | . | PP5 inh confirm=41*;PP1 counter 3x=4;PAFAH1B3 conf FP=37*
Fc1cc(F)cc(NC(=S)N2CCN(c3ncccn3)CC2)c1 | -6 | 11 | -3 | 3 | -1 | 1 | . | .
CC[n+]1c(/C=C/N(C)c2ccccc2)n(-c2ccccc2)c2ccc(-c3nc4ccccc4s3)cc21 | 0 | 1 | -9 | 17 | 36* | 2 | 8 | 0
CCC1=NN2C(=N)/C(=C\c3ccc(OCCOc4ccc(NC(C)=O)cc4)c(OC)c3)C(=O)N=C2S1 | 3 | 7 | 5 | 8 | -2 | 2 | . | .
COc1ccc(Cl)cc1NC(=O)c1nnn(CC(=O)Nc2ccc3c(c2)OCO3)c1N | -10 | -14 | -15 | -13 | 25* | 2 | 26* | -5
